{
  "source": "PubChem BioAssay AID1645870",
  "about": "(National Center for Advancing Translational Sciences (NCATS), 2021)",
  "note": "Values joined by “and” are separate entries in the source; they are usually repeats but may differ in a detail not shown here. Identical values can stand only once. In all, about 59,000 compounds went through this assay and about 1,500 (2.5%) were called active. A call without a number means that no potency is given here. Another 10% or so got no clear call; they are omitted. The call rests on the fitted dose curve; in most records, active means well fitted inhibition curve with a large enough effect; inconclusive means small, poorly fitted or top-dose-only effect; inactive means flat fitted curve, though single readings scatter. This excerpt belongs to a sample that is enriched for actives. More than one record can exist for a structure, and the calls need not agree. Potency means the concentration at half of the fitted maximal effect.",
  "data": [
    {"target": "N-terminal Xaa-Pro-Lys N-methyltransferase 1 (Homo sapiens) (UniProt Q9BV86)", "sequence (Q9BV86 whole entry, looked up)": "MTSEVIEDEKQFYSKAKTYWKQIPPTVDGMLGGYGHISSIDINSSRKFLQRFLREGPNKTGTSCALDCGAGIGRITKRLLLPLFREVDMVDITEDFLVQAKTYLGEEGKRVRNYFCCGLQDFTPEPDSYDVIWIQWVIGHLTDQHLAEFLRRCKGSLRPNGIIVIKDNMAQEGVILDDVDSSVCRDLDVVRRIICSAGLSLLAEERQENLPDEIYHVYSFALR", "experiment": "Primary qHTS for Inhibitors of N-terminal methyltransferase 1 (NTMT1): MTaseGlo Assay; further: nearly all actives have a fitted effect of over 65% in size", "details": "NTMT1 MTase-Glo SAH luminescence, purified enzyme; series mostly up to 114 µM", "source_text": "Assay Submitter (PI): Rong Huang Ph.D.\nPurdue University, West Lafayette, IN 47907\nThe N-terminal methytransferase 1 is the first methyltransferase that methylates protein alpha-N-amines and plays an important role in regulating cell mitosis, chromatin interactions and DNA repair. It is observed to be over-expressed in various cancer patient tissues like malignant melanoma and colorectal cancer tissues. Knockdown of NTMT1 in cancer cells causes cell mitotic defects and enhances sensitivity to DNA damaging chemotherapeutics. […] These critical cellular processes in which NTMT1 is implicated, coupled with emerging links to cellular dysfunction, strengthen the inference that NTMT1 is a compelling novel anticancer target. Progress have been made in understanding the molecular properties of NTMT1 and the biological consequences of protein alpha-N-terminal methylation, but there are no specific small molecule probes available for NTMT1 to fully characterize its MTase activity. To address this unmet need, a panel of assay is created and established to enable quantitative high-throughput screening (qHTS) for novel, potent, and selective small molecule NTMT1 inhibitors. Two orthogonal qHTS that use different reagents (ThioGlo vs. MTaseGlo) are developed for primary robotic screening against the NCATS chemical library of more than 400,000 small molecules. Identified inhibitors are reacquired, validated, and further characterized.\nMTaseGlo Assay is a luminescence screen that measure the activity of methyltransferases based on the reaction product S-adenosyl homocysteine (SAH). The substrate SAM is converted to SAH upon enzyme activation. MTase-Glo reagent and detection solution convert SAH to ATP and measure the light from the luciferase reaction.\nMaterials: NTMT1 enzyme, substrate SPKRIA, control peptide RCC1-6 is provided by the Huang laboratory.\nSEQUENCE No. (e.g., 1, 2, 3, etc.); […] (e.g., Cells, Incubation, Reagent, etc.); VALUE; DESCRIPTION\n1; Enzyme; 3 uL; Dispense enzyme mixture (final concentrations of 125 nM NTMT1 and 100 uM SAM) into Greiner 1536-well white / solid bottom assay plate (Greiner Bio One, Monroe, NC).\n2; Compounds; 23 nL; Compounds and controls were transferred via a Kalypsys Pin Tool (Wako USA) equipped with a 1536-slotted pin array (Wako Automation, Richmond, VA)\n3; Incubation; 15 min; Incubate at room temperature\n4; Substrate; 1 uL; Dispense 1 uL of substrate at final concentration of 1 uM. Buffer solution was dispensed in control wells. The assay plate was covered with metal lids.\n5; Incubation; 30 min; Incubate at room temperature, protected from lights.\n6; Reagent; 1 uL; Dispensed 5x MTase-Glo detection reagent (R) into the assay plate. The plate was covered with metal lids.\n7; Incubation; 30 min; Incubate the assay plates at room temperature in the dark to allow for SAH to be converted to ADP.\n8; Reagent; 5 uL; Dispense 5 uL of 1x MTase-Glo Detection Solution (R) to allow for ADP to be converted to ATP which was then detected with a luciferase reaction.\n9; Centrifuge; 15 sec; Centrifuge the assay plate for 15 seconds at 1000 RPM.\n10; Incubation; 30 min; Assay plates were incubation at room temperature in the dark.\n11; Detection; Luminescence; Plates were read on ViewLux detector (PerkinElmer). Data were normalized to no-enzyme (0% activity) and no-inhibitor (DMSO; 100%) controls, and the resulting percent inhibition data were fitted to a 4-parameter Hill equation using GraphPad Prism.", "values": [
      {"smiles": "C=CCNc1oc(-c2cccnc2)nc1C#N", "Potency": "inactive"},
      {"smiles": "Cn1cnc(CN=C2NC3=C(C(=O)CCC3)C(c3[nH]ncc3Cl)N2)c1", "note": "(stereo not given)", "Potency": "inactive"},
      {"smiles": "Cc1noc(C)c1-c1ccc2ncnc(NCc3ccc(F)c(F)c3)c2c1", "Potency": "inactive"},
      {"smiles": "CC[C@H](Nc1ncnc2nc[nH]c12)c1oc2ccccc2c(=O)c1-c1cccc(F)c1", "Potency": "inactive"},
      {"smiles": "CC(C)(C)NS(=O)(=O)c1cccc(Nc2nn3c(=O)c4ccccc4nc3s2)c1", "Potency": "inactive"},
      {"smiles": "Cc1cc(NS(=O)(=O)c2cc3c(cc2F)NC(=O)CC3)ccc1F", "Potency": "inactive"},
      {"smiles": "Nc1ccc2c(=O)n3nc(Nc4ccc5c(c4)CCC5)sc3nc2c1", "Potency": "inactive"},
      {"smiles": "Fc1ccccc1-c1ccc(Nc2nc(-c3ccncc3)nc3ccccc23)cc1F", "Potency": "inactive"},
      {"smiles": "Cc1cc(NC(=O)Nc2nnc(-c3ccncc3)s2)ccc1Cl", "Potency": "inactive"},
      {"smiles": "O=C1CCCC2=C1[C@@]1(CCC(c3ccccc3)C1)N=C(Nc1nc3ccccc3o1)N2", "note": "(stereo not given in full)", "Potency": "inactive"},
      {"smiles": "c1nc(N2CCOCC2)c2cc(-c3ccc4c(c3)OCO4)ccc2n1", "Potency": "12.6 µM (active)"},
      {"smiles": "N#Cc1ccc(NC(=O)Nc2nnc(-c3ccncc3)s2)c(Cl)c1", "Potency": "inactive"},
      {"smiles": "O=C(CSc1nnc(-c2cccc([S+](=O)([O-])N3CCCC3)c2)n1-c1ccccc1)Nc1cccc(C(F)(F)F)c1", "Potency": "inactive"},
      {"smiles": "Fc1ccc(Cl)cc1-c1nc(Nc2ccncc2)c2nccnc2n1", "Potency": "inactive and 39.8 µM (active)"},
      {"smiles": "Cc1ccc(-c2cc(C(=O)Nc3cccc(Cl)c3)c3ccccc3n2)cc1C", "Potency": "inactive"},
      {"smiles": "Cc1cc(C)c(/C=C2\\C(=O)Nc3ccccc32)[nH]1", "Potency": "inactive"},
      {"smiles": "N#Cc1c(N)nc(N)nc1N[C@H](c1nc2c(F)ccc(Cl)c2c(=O)n1-c1cccnc1)C1CC1", "Potency": "inactive"},
      {"smiles": "COc1cc(Nc2nc(-c3ccc(OC)c(OC)c3)nc3ccccc23)cc(OC)c1", "Potency": "inactive"},
      {"smiles": "FC(F)(F)c1cccc(N2CCN(C(=S)Nc3ccncc3)CC2)c1", "Potency": "inactive"},
      {"smiles": "CN(C)C/C=C/C(=O)Nc1ccc(C(=O)N2CCC[C@@H](Nc3ncc(Cl)c(-c4c[nH]c5ccccc45)n3)C2)cc1", "Potency": "inactive"},
      {"smiles": "Cc1cnc(-c2ccccc2C(C)C)nc1NCC1CCN(C)CC1", "activity change, negative = inhibition": "2.15% [at 57.5 µM] (inactive)"},
      {"smiles": "C=Cc1c(C)c2cc3nc(cc4[nH]c(cc5nc(cc1[nH]2)C(C)=C5CCC(=O)O)c(CCC(=O)OC)c4C)[C@@]1(C)C3=CC=C(C(=O)OC)[C@H]1C(=O)OC", "Potency": "50.1 µM (active)"},
      {"smiles": "Cc1ccc(CNc2ccc(N3CCCCC3)cc2)cc1", "Potency": "inactive"},
      {"smiles": "Cc1ccc(-n2ncc3c(NCCCn4ccnc4)ncnc32)cc1Cl", "Potency": "44.7 µM (active)"},
      {"smiles": "Fc1cc(Nc2nc(-c3ccncc3)nc3ccccc23)ccc1-c1ccc(F)c(F)c1F", "Potency": "inactive"}
    ]}
  ]
}
